Calls of active or inactive are those of the source. Unless noted, the rule behind the calls is not given here.

The test system of assay [1] is Wnt5a (protein binding on small-molecule microarray). Kind of assay: small molecules binding Wnt5a protein – biophysical, small-molecule microarray, 635/667 nm fluorescence, primary screen (AID 1142).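 Note: fluorescence read at 667 nm with signal to noise per printed feature.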 As to conditions: 635 nm fluorescence, higher = more signal.
Assay [2] can be described thus: ATP-based viability of Huh7 replicon cells – cell-based, CellTiter-Glo luminescence, basal, 48 h, cytotoxicity control for HCV replication inhibitor project, primary screen (AID 1143).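 Note: Huh7 hepatoma cells carrying a hepatitis C replication reporter with no stimulus; test concentration not given here.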 To be noted: higher = more signal, called active from +8 up or from −8 down.
A short description of assay [3]: Pseudomonas biofilm growth suppression – PAO1 strain, BacTiter-Glo luminescence, LB-PBS, primary screen (AID 1144). To be noted: P. aeruginosa PAO1 biofilm, 12 h, higher = more signal.
A short description of assay [4]: basal CRE-LacZ reporter activity in PC12 – cell-based, unstimulated, primary screen (AID 1145). To be noted: no forskolin, luminescence, 4.5 h, higher = more signal, called active from +8 up or from −8 down.
Assay [5] in a line: forskolin-driven CRE-LacZ activity in PC12 – cell-based, CRE-LacZ reporter, forskolin-stimulated, primary screen (AID 1146).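 Note: PC12 cells with 6xCRE LacZ reporter stimulated by forskolin 10 µM; beta-galactosidase reporter signal reflecting CREB driven transcription.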 To be noted: luminescence, 4.5 h, higher = more signal, called active from +8 up or from −8 down.
Assay [6] deals with Streptavidin (Streptomyces avidinii) (UniProt P22629). Kind of assay: compounds binding control protein streptavidin – biophysical, small-molecule microarray, 635/667 nm fluorescence, artefact control for SMM compound annotation, primary screen (AID 1147).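 Note: signal reflects streptavidin binding to arrayed compounds as a control protein.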 As to conditions: higher = more signal.
The nature of assay [7]: probe aInhba binding on compound microarray – biochemical, small-molecule microarray, 635/667 nm fluorescence, primary screen (AID 1148).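 Note: score merges 667nm spot fluorescence with signal-to-noise for antibody binding to printed compounds.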 To be noted: higher = more signal.
The target in assay [8] is Torsin-1A (Homo sapiens) (UniProt O14656). Kind of assay: TOR1A wild-type binding on microarray – cell lysate, small-molecule microarray, lysate, 635/667 nm, primary screen (AID 1149). As to conditions: COS7 hTOR1A-WT lysate, 635 nm fluorescence, higher = more signal.
The target is the same in assay [9]. Kind of assay: torsin A mutant lysate binding on microarrays – cell lysate, small-molecule microarray, COS7 lysate, 635/667 nm fluorescence, primary screen (AID 1150).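 Note: score pools 667 nm emission and signal to noise measuring lysate protein binding.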 To be noted: COS7 hTOR1A mutant lysate, 635 nm fluorescence, higher = more signal.
Assay [10] deals with Sonic hedgehog protein (Shh). The assay can be described thus: Sonic hedgehog microarray binding compounds – biochemical, small-molecule microarray, 635/667 nm fluorescence, primary screen (AID 1151).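 Note: Shh protein binding to compounds spotted on small-molecule microarray slides; score combines spot fluorescence intensity with signal-to-noise across triplicate slides.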 To be noted: 635 nm fluorescence, higher = more signal.
Assay [11] can be described thus: optical density shifts of acrAB sulA E. coli – strain DRC41, OD650, 48 h, E. coli filamentation inducer project, primary screen (AID 1152).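 Note: E. coli MC1000 strain DRC41 lacking acrAB efflux pump and sulA.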 To be noted: higher = more signal, called active from +8 up or from −8 down.
Assay [12] in a line: probe aLefty1 binding on compound microarray – biochemical, small-molecule microarray, 635/667 nm fluorescence, primary screen (AID 1153).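 Note: score merges spot fluorescence with signal-to-noise ratio from the scanned slide images.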 As to conditions: higher = more signal.
Assay [13] is described as follows: plasmodial surface anion channel blockers, osmotic lysis – cell-based, P. falciparum Indochina, OD700, 1 h, primary screen (AID 1154). To be noted: P. falciparum Indochina infected RBC osmotic lysis, higher = more signal, called active from +8 up or from −8 down.
Assay [14] is described as follows: plasmodial surface anion channel blockers, osmotic lysis – cell-based, P. falciparum Indochina, OD700, 2 h, primary screen (AID 1155).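 Note: lysis reports solute entry through the parasite surface anion channel PSAC.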 To be noted: P. falciparum Indochina infected erythrocytes, higher = more signal, called active from +8 up or from −8 down.
Assay [15] can be described thus: changes in parasitized red cell lysis, either direction – P. falciparum Indochina, OD700, 3 h, PSAC antagonist project, primary screen (AID 1156). To be noted: P. falciparum-infected erythrocytes, osmotic lysis, higher = more signal, called active from +8 up or from −8 down.
Assay [16] can be described thus: plasmodial surface anion channel blockers, osmotic lysis – cell-based, P. falciparum Indochina, OD700, 18 h, primary screen (AID 1157). To be noted: P. falciparum Indochina infected erythrocytes, osmotic lysis OD700, 18 h; higher = more signal, called active from +8 up or from −8 down.
The nature of assay [17]: S6 kinase pathway phospho-S6 level changes – cell-based, A549, cytoblot, luminescence, serum-stimulated, primary screen (AID 1158).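 Note: serum-stimulated A549 lung adenocarcinoma cells; signal is phosphorylated S6 detected by cytoblot immunostaining with HRP secondary.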 To be noted: 5 h, higher = more signal.
Assay [18] concerns the target NADPH oxidase 2 (Homo sapiens) (UniProt P04839). The assay can be described thus: compounds shifting NOX2 Amplex Red fluorescence – cell-based, HEK293-NOX2, PMA-stimulated, NOX inhibitor project, primary screen (AID 1159). Note: test concentration not given here. To be noted: 45 min, higher = more signal, called active from +8 up or from −8 down.
For assay [19], the target named is NADPH oxidase 4 (Homo sapiens) (UniProt Q9NPH5). The assay can be described thus: compounds shifting NOX4 Amplex Red fluorescence – cell-based, HEK293-NOX4, tetracycline-induced, NOX inhibitor project, primary screen (AID 1160). To be noted: HEK293-NOX4, Amplex Red H2O2 fluorescence, 45 min; higher = more signal, called active from +8 up or from −8 down.
For assay [20], the target named is NADPH oxidase 5 (Homo sapiens) (UniProt Q96PH1). Kind of assay: compounds shifting NOX5 Amplex Red fluorescence – cell-based, HEK293-NOX5, NOX inhibitor project, primary screen (AID 1161). To be noted: HEK293-NOX5, ionomycin, 45 min, higher = more signal.
Sequence of NADPH oxidase 5 (Homo sapiens) (Q96PH1 whole entry, looked up): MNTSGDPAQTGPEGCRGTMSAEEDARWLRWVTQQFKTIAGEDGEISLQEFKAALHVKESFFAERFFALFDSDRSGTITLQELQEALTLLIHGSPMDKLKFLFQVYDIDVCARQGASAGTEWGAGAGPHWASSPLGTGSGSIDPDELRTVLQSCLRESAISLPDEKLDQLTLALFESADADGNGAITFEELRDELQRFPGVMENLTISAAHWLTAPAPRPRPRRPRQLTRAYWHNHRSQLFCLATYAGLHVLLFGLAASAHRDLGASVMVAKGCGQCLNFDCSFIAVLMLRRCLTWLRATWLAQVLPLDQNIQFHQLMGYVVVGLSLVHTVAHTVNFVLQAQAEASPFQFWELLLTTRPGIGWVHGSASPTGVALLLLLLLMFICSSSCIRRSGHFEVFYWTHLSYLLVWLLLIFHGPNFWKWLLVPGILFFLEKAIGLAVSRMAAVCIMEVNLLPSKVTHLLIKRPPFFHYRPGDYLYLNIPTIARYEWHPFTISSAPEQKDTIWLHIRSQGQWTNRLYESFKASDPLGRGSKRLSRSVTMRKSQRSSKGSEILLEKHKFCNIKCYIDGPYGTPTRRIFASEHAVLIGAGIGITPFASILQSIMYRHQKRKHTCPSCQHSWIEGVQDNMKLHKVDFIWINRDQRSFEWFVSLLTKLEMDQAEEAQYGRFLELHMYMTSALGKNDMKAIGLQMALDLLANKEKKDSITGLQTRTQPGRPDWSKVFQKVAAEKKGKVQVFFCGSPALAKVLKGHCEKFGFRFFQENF

Sequence of NADPH oxidase 2 (Homo sapiens) (P04839 whole entry, looked up): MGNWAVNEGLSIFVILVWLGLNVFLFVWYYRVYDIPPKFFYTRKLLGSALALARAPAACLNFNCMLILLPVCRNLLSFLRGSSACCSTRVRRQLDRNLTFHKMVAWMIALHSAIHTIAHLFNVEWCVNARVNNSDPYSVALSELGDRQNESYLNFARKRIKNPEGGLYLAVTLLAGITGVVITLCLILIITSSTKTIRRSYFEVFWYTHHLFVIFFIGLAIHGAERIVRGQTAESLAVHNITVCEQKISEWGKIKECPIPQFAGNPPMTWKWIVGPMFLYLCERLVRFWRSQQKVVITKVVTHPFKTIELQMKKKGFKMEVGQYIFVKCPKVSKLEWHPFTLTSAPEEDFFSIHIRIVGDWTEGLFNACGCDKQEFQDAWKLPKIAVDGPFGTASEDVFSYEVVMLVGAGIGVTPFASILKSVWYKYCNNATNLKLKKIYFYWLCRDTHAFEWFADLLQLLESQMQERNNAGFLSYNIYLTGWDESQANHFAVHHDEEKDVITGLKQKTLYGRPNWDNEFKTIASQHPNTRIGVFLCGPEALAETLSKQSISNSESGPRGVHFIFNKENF
Sequence of Torsin-1A (Homo sapiens) (O14656 whole entry, looked up): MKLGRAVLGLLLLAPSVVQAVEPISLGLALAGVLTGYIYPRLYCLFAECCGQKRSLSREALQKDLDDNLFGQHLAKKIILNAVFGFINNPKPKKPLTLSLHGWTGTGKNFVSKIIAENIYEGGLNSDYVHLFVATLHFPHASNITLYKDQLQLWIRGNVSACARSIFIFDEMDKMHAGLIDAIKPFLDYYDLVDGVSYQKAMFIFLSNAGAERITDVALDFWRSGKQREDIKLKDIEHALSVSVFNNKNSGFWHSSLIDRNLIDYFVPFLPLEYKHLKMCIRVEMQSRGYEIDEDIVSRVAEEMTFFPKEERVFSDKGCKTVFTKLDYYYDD
Sequence of Streptavidin (Streptomyces avidinii) (P22629 whole entry, looked up): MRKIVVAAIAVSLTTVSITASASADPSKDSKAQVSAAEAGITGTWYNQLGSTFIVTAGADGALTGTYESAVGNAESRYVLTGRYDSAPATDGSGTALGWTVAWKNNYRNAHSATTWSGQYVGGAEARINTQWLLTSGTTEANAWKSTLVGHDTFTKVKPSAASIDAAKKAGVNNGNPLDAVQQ
Sequence of NADPH oxidase 4 (Homo sapiens) (Q9NPH5 whole entry, looked up): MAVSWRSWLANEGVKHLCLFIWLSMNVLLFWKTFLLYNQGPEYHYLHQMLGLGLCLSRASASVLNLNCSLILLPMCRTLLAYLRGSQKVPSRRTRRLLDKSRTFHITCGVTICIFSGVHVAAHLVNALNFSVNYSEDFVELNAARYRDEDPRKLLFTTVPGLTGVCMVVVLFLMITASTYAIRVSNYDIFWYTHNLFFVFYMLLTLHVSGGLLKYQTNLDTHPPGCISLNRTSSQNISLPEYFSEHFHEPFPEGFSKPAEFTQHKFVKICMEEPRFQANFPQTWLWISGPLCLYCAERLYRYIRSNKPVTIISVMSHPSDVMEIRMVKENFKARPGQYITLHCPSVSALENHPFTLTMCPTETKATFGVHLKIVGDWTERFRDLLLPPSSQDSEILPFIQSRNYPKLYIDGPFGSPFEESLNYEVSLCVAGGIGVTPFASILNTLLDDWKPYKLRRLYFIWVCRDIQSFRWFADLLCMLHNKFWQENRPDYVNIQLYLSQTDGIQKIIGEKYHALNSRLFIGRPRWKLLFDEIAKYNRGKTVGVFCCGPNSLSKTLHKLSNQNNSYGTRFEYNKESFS

Regarding `O=C(N1CCCCC1)[C@]1(Cc2ccccc2)N=C(c2ccc(OCCCO)cc2)O[C@@H]1c1ccccc1`, the composite z-score in assay [1] was 0.33; in assay [6], 0.997; in assay [7] it was 0.0074; with Torsin-1A (Homo sapiens) [8], 1.03; with Torsin-1A (Homo sapiens) [9] it was 0.0081; in [10], -0.412. In assay [12], the composite z-score was determined as 0.446. Further, the z-score in assay [2] was -6.07 (inactive); in assay [3] it was -0.759 (inactive); in assay [4] it was 0.558 (inactive); in assay [5], 0.182 (inactive); in assay [11] it was -0.834 (inactive); in assay [13], 28 (active). Also, the z-score in [14] is 20.6 (active); in assay [15] it was 0.696 (inactive); in assay [16] it was 1.28 (inactive); in assay [17] it was 2.33; in [18] it was -2.82 (inactive); in [19], -1.37 (inactive). In addition, the z-score in [20] was -1.7.

Turning to `COc1cc(C(O)C2C=CC3C(=O)NC(=O)C3N2Nc2ccccn2)cc(OC)c1OC` (stereo not given), the composite z-score in assay [1] turned out to be 0.147; in [6], 0.0266; in assay [7] it was 0.0448; in the assay with Torsin-1A (Homo sapiens) [8], 0.366; with Torsin-1A (Homo sapiens) [9] it was 0.291; in assay [10], 0.371. This compound also yielded a composite z-score in [12] of 0.19. Further, the z-score was 0.969 (inactive) in assay [2]; 0.0747 (inactive) in [3]; 0.0467 (inactive) in assay [4]; 0.329 (inactive) in [5]; -1.57 (inactive) in [11]; 0.0115 (inactive) in assay [13]. For the same compound, the z-score was 0.297 (inactive) in assay [14]; -0.928 (inactive) in assay [15]; 0.409 (inactive) in assay [16]; -1.21 in assay [17]; -1.42 (inactive) in assay [18]; -3.26 (inactive) in [19]. Moreover, the z-score in assay [20] was -2.9.

Regarding `CCc1cccc(NC(=O)O[C@H]2[C@H](OC(=O)Nc3ccccc3-c3ccccc3)[C@@H](OC(=O)Nc3ccccc3-c3ccccc3)[C@@H](OC)O[C@@H]2CO)c1`, the composite z-score in [1] was 0.729; in assay [6] it was 0.751; in assay [7], -0.0087; in the assay with Torsin-1A (Homo sapiens) [8] it was 1.19; in the assay with Torsin-1A (Homo sapiens) [9] it was 1.64; in [10], 0.203. The compound also registered a composite z-score in assay [12] of 0.419. For the same compound, the z-score in assay [2] is -6.04 (inactive); in [3], -0.0932 (inactive); in assay [4], -0.655 (inactive); in assay [5], -0.756 (inactive); in assay [11], -1.5 (inactive); in assay [13], 3.37 (inactive). Also, the z-score in [14] is 0.995 (inactive); in assay [15] it was -0.975 (inactive); in [16], 1.31 (inactive); in assay [17], -0.84; in [18] it was -5.54 (inactive); in assay [19], -1.18 (inactive). In assay [20], the z-score is -1.13.

Regarding `[N-]=[N+]=Nc1ccccc1[C@@H]1OC(c2ccc(OCCCO)cc2)=N[C@]1(Cc1ccccc1)C(=O)N1CCOCC1`, the composite z-score was 0.546 in assay [1]; 1.35 in assay [6]; 0.0658 in [7]; 0.311 with Torsin-1A (Homo sapiens) [8]; 0.58 with Torsin-1A (Homo sapiens) [9]; -0.3 in assay [10]. This compound also came in with a composite z-score in assay [12] of 0.391. Also, the z-score is -3.97 (inactive) in assay [2]; 0.617 (inactive) in assay [3]; 1.56 (inactive) in [4]; -1.42 (inactive) in assay [5]; 0.123 (inactive) in assay [11]; 31.8 (active) in [13]. Further, the z-score in [14] was 32.1 (active); in [15] it was 2.51 (inactive); in [16] it was 3.91 (inactive); in [17], -0.37; in assay [18] it was -0.507 (inactive); in [19] it was -0.36 (inactive). Also, the z-score in assay [20] was -1.77.

The record behind these values is PubChem BioAssay.
